These results are taken from PubChem BioAssay (NCATS).

Several values for one entry are separate records, joined by “and”; a condition that tells them apart may be missing. Identical values can stand only once. Records with an inconclusive call do not appear. More than one record can exist for a structure, and the calls need not agree. Activity calls are given as the source filed them. Calls follow the shape of the dose curve; as a rule, active = well fitted curve in the direction sought with a large enough effect; inconclusive = small, poorly fitted or top-dose-only effect, or another doubt; inactive = no such curve, though single readings can be large; an effect the other way counts as inactive or inconclusive.

Test [1] is described as follows: P-glycoprotein substrates identified in KB-8-5-11 adenocarcinoma cell line, qHTS therapeutic library screen (AID 1346987). Also: nearly all actives have a fitted effect of over 65% in size. Also: potency is read from the fitted curve at half-maximal effect. Summed up: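 KB-8-5-11, a colchicine-selected P-gp-overexpressing KB-3-1 subline, was grown without colchicine for the assay. Cells were seeded at 500 cells/well, dosed in concentration-response and incubated 72 h at 37 degree C, 5% CO2. Viability was read by CellTiter-Glo luminescence.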

The nature of test [2]: NS1 protein of Zika virus - qHTS assay to identify small molecule inhibitors in human HEK 293 cells (AID 1347053). Also: nearly all actives have a fitted effect of over 55% in size. Also: potency is read from the fitted curve at half-maximal effect. The method, boiled down: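 Following 20 h seeding, HEK 293 cells took compound, then 1 h later ZIKV MR766 (MOI = 0.5). Incubation ran 24 h at 37 C before TR-FRET detection of NS1; a drop in signal indicates inhibition.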
In general terms: In qHTS, concentration-response curves come from the screen itself.

A short description of test [3]: qHTS of pediatric cancer cell lines to identify multiple opportunities for drug repurposing: Primary screen for TC32 cells (AID 1347089). Also: nearly all actives have a fitted effect of over 60% in size. Also: potency is read from the fitted curve at half-maximal effect. Summed up:
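qHTS, TC32, 48 h drug treatment, CellTiter-Glo luminescence as a proxy for metabolically active cells; primary top concentration 46 µM (MIPE 11-pt, NPC 8-pt); confirmatory 11-pt.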

Test [4] is described as follows: qHTS of pediatric cancer cell lines to identify multiple opportunities for drug repurposing: Primary screen for DAOY cells (AID 1347090). Also: nearly all actives have a fitted effect of over 55% in size. Also: potency is read from the fitted curve at half-maximal effect. The method, boiled down:
(§1)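 Eight- or eleven-point concentration series, 48 h treatment at 37 degrees C in growth media; readout CellTiter-Glo luminescence. Potency and efficacy were taken from the concentration-response curves.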

A short description of test [5]: qHTS of pediatric cancer cell lines to identify multiple opportunities for drug repurposing: Primary screen for SJ-GBM2 cells (AID 1347091). Also: potency is read from the fitted curve at half-maximal effect. The method, boiled down: as §1
The nature of test [6]: qHTS of pediatric cancer cell lines to identify multiple opportunities for drug repurposing: Primary screen for A673 cells (AID 1347092). Also: nearly all actives have a fitted effect of over 45% in size. Also: potency is read from the fitted curve at half-maximal effect. The method, boiled down:
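Luminescence from CellTiter-Glo, taken after 15 min at room temperature, served as the proxy for metabolically active cells following 48 h treatment. Both potency and efficacy were taken from curves fitted to the titration data.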

Test [7] in a line: qHTS of pediatric cancer cell lines to identify multiple opportunities for drug repurposing: Primary screen for SK-N-MC cells (AID 1347093). Also: potency is read from the fitted curve at half-maximal effect. Summed up: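 Metabolically active cells were quantified by ATP-dependent luminescence (CellTiter-Glo, 15 min at room temperature) following 48 h treatment. Cells had been plated at 500-1,000 per well and settled for 5 h beforehand.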
Test [8] can be described thus: qHTS of pediatric cancer cell lines to identify multiple opportunities for drug repurposing: Primary screen for BT-37 cells (AID 1347094). Also: potency is read from the fitted curve at half-maximal effect. Summed up:
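Viability was measured as metabolically active cells after 48 hours of treatment, read by CellTiter-Glo luminescence. Compounds were tested at multiple final concentrations, giving concentration-response curves.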

The nature of test [9]: P-glycoprotein substrates identified in KB-3-1 adenocarcinoma cell line, qHTS therapeutic library screen (AID 1346986). Also: nearly all actives have a fitted effect of over 60% in size. To be noted: KB-3-1 parental cells viability, CellTiter-Glo, 72 h; at 44.5 µM (top of the series). Summed up: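 Resistance attributable to P-gp was assessed by comparing AC50 in KB-8-5-11 with parental KB-3-1 and by tariquidar reversal. Cells were exposed 72 h and viability read by CellTiter-Glo.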

As to `CCc1c2c(nc3ccc(OC(=O)N4CCC(N5CCCCC5)CC4)cc13)-c1cc3c(c(=O)n1C2)COC(=O)[C@]3(O)CC`, the Potency result in test [1] was “inactive”. Also, the Potency in test [2] is 332 nM (active); in [3] it was 236 nM (active) and 739 nM (active); in [4], 13.3 µM (active) and 1.48 µM (active); in test [5], 1.19 µM (active) and 590 nM (active); in test [6] it was 1.06 µM (active) and 590 nM (active); in test [7], 106 nM (active) and 105 nM (active). In addition, the Potency in test [8] is 389 nM (active) and 544 nM (active).
Regarding `O=NN(CCCl)C(=O)NC1CCCCC1`, in test [9], the result was inactive. In addition, the Potency entry in [2], in [3], in test [4], in test [5], in [6] and in [7] was “inactive” throughout. For the same compound, in [8], the Potency result is “inactive”.
Regarding `O=P(O)(O)C(O)(Cc1cccnc1)P(=O)(O)O`, the Potency result in [1], in [2], in test [3], in test [5], in [6] and in test [7] was “inactive” each time. Besides, in test [8], the Potency entry was “inactive”.
With `COCCCOc1cc(C[C@@H](C[C@H](N)[C@@H](O)C[C@H](C(=O)NCC(C)(C)C(N)=O)C(C)C)C(C)C)ccc1OC`, the Potency result in [1], in test [2], in test [5], in test [6], in [7] and in test [8] was “inactive” in each case.
Take `N=C(N)c1ccc(OCCCCCOc2ccc(C(=N)N)cc2)cc1`: the Potency entry in test [1], in test [2] and in test [5] was “inactive” in each case. Besides, the Potency was 21.1 µM (active) and 14.8 µM (active) in [6]; 33.2 µM (active) in test [7].
With `Clc1ccccc1CN1CCc2sccc2C1`, the Potency entry in test [1], in test [2], in test [3] and in [4] was “inactive” in each case. For the same compound, the Potency in test [8] is 1.53 µM (active).
Take `CS(=O)(=O)c1ccc([C@@H](O)[C@@H](CO)NC(=O)C(Cl)Cl)cc1`: the Potency entry in [1], in [2], in test [3], in [5], in test [6] and in test [7] was “inactive” throughout. Further, the Potency entry in test [8] is “inactive”.
For the compound `CC(=O)CC(c1ccccc1)c1c(O)c2ccccc2oc1=O` (stereo not given), the Potency entry in test [1], in [2], in test [5], in test [6] and in [8] was “inactive” each time.
Turning to `Cn1nnc2c(C(N)=O)ncn2c1=O`, the Potency entry in test [1], in test [2], in [3], in [5], in test [6] and in test [7] was “inactive” each time. Further, in test [8], the Potency result is “inactive”.
As to `CN1CCCC(n2nc(Cc3ccc(Cl)cc3)c3ccccc3c2=O)CC1` (stereo not given), the Potency result in test [1] and in [2] was “inactive” throughout. The Potency in [5] was 1.32 µM (active); in test [6], 0.935 µM (active); in test [7], 0.833 µM (active); in test [8], 2.43 µM (active).
In the case of `CNCC[C@H](Oc1cccc2ccccc12)c1cccs1`, the Potency entry in test [1], in test [3] and in test [5] was “inactive” in each case. The Potency is 1.18 µM (active) in test [6] and 1.05 µM (active) in test [7].
Regarding `COc1ccc2cc3[n+](cc2c1OC)CCc1cc2c(cc1-3)OCO2`, the Potency entry in test [1], in test [2] and in test [5] was “inactive” throughout. Further, the Potency in test [6] is 2.11 µM (active) and 2.35 µM (active); in test [7], 8.41 µM (active) and 18.7 µM (active).
For the compound `C1CCC(C(CC2CCCCN2)C2CCCCC2)CC1` (stereo not given), the Potency in test [1] is 5.17 µM (active) and 16.6 µM (active); in test [2] it was 10 µM (active) and 11.8 µM (active); in [6], 10.6 µM (active) and 23.5 µM (active); in test [7], 11.9 µM (active); in test [8], 34.7 µM (active) and 30.6 µM (active). In addition, the Potency result in test [3] and in test [4] was “inactive” in each case.
In the case of `C[C@@H]1CN(c2c(F)c(N)c3c(=O)c(C(=O)O)cn(C4CC4)c3c2F)C[C@H](C)N1`, the Potency result in test [1], in [2], in test [3], in [5], in test [6] and in test [7] was “inactive” each time. Further, the Potency entry in [8] is “inactive”.
As to `CC(C)Cn1cnc2c(N)nc3ccccc3c21`, the Potency result in test [1], in test [2], in test [3] and in test [4] was “inactive” each time. Further, the Potency in test [7] is 16.6 µM (active).
As for `CC(C)C1CCC(C(=O)N[C@H](Cc2ccccc2)C(=O)O)CC1` (stereo not given in full), the Potency entry in [1], in test [2], in test [3], in test [5], in test [6] and in [7] was “inactive” in each case. For the same compound, the Potency entry in [8] is “inactive”.
Consider `CO[C@@]12[C@H](COC(N)=O)C3=C(C(=O)C(C)=C(N)C3=O)N1C[C@@H]1N[C@@H]12`, for which the Potency result in test [1] is “inactive and 16.6 µM (active)”; in test [5] it was 14.8 µM (active); in test [6], 1.33 µM (active) and 1.18 µM (active); in test [7], 266 nM (active) and 743 nM (active); in test [8], 347 nM (active) and 1.72 µM (active). Further, in test [2], the Potency entry is “inactive”.
Turning to `O=S(=O)(O)CCS`, the Potency result in test [1], in [2], in [5], in test [6] and in test [8] was “inactive” in each case.
Regarding `CC(=O)Oc1ccccc1C(=O)Nc1ncc([N+](=O)[O-])s1`, the Potency result in test [1] was “inactive and 13 µM (active)”; in test [4], 13.6 µM (active); in [5] it was 8.55 µM (active); in test [6] it was 42.9 µM (active); in test [8], 28 µM (active) and 19.5 µM (active). Besides, the Potency result in test [2] is “inactive”.
With `COc1ccccc1OCC(O)COC(N)=O` (stereo not given), the Potency result in test [1], in test [2], in [4], in test [5], in test [6] and in test [7] was “inactive” each time. Also, the Potency entry in [8] was “inactive”.
For `Nc1nc(N)nc(-c2cc(Cl)ccc2Cl)n1`, the Potency result in test [1], in test [2], in test [4], in [5], in test [6] and in test [7] was “inactive” throughout. Further, the Potency result in test [8] is “inactive”.
Turning to `CN1CCN(c2c(F)cc3c(=O)c(C(=O)O)cn(CCF)c3c2F)CC1`, the Potency entry in [1], in test [2], in [4], in test [5], in test [6] and in [7] was “inactive” throughout. Besides, the Potency result in test [8] was “inactive”.
In the case of `CCCOc1ccc(C(=O)OCCN(CC)CC)cc1N`, the Potency entry in test [1], in [2], in [4], in [5], in test [6] and in [7] was “inactive” in each case. Besides, the Potency entry in test [8] is “inactive”.
